Test results from PubChem BioAssay AID1956 (SRMLSC, 2009).
Hit rate of the full screen: of about 220,000 compounds, about 10 (0.005%) were called active. Cut-off read from the data, not from the text of the source: active = maximum fold increase above about 1.5; inconclusive = no clear call, values can overlap the other calls; inactive = below that; tested in PC3 cells. Not all results are given here.

experiment: compounds boosting herpes simplex virus growth – fold increase, host cell viability (AID 1956); conditions: HSV replication augmentation in cells; fold increase: measured here: primary screen fold increase 10 uM, at 10 µM, stronger effect = higher value; maximum fold increase: at 0.098 µM, stronger effect = higher value; viability: measured here: host cell viability series, at 25 µM, stronger effect = lower value

Compound	fold increase	outcome	maximum fold increase	viability [%]
CCOC(=O)c1nnn2c1nc(N1CCN(c3ccccc3)CC1)c1ccccc12	1.01	inactive		
CC1=C(N2CCN(c3ncccn3)CC2)CCC1=O	1.12	inactive		
N#CCc1c(C#N)c(N)nc(N2CCCC2)c1C#N	0.85	inactive		
COc1ccc(-c2nc3c(s2)CCc2onc(-c4ccc(Br)cc4)c2-3)cc1	0.69	inactive		
C=CCSC(CC)(CC)C(N)=O	1.35		1.19 (inactive)	104
COCOc1cc(O)c(C(=O)/C=C/c2ccc(OCOC)c(OCOC)c2)c(OCOC)c1	0.92	inactive		
O=C(NC1CCN(Cc2ccccc2)CC1)c1ccc(Oc2cc(Cl)cc(Cl)c2)o1	0.88	inactive		
CN(C)/C=C(/C(=O)c1ccc(Cl)c(Cl)c1)c1nnnn1-c1ccccc1	1.22	inactive		
COc1ccc2nc(NC(=O)NC3CCCCC3)sc2c1	0.94	inactive		
C=CCOC(=O)C1=C[C@H](c2ccc(Br)cc2)C[C@H](OCCCCO)O1	0.91	inactive		
O=C(CCl)Nc1ccc(Sc2ccc(NC(=O)CCl)cc2)cc1	0.77	inactive		
CC(C)c1ccc(NC(=S)NC2CC3C=CC2C3)cc1 (stereo not drawn)	0.94	inactive		
CCCNc1c(N)c(=O)c1=O	0.92	inactive		
CCCc1ccc(C(=O)[C@@H]2[C@@H](C(C)=O)N3c4ccc(F)cc4C=C[C@@H]3[C@@]23C(=O)Nc2ccccc23)cc1	1	inactive		
Nc1c(N(CCO)C(=O)C2CCCCC2)c(=O)[nH]c(=O)n1Cc1ccccc1	0.95	inactive		
CC1CC(=O)Nc2ccccc2N1S(=O)(=O)c1cccs1 (stereo not drawn)	1.03	inactive		
C=C1CCN([C@@H](Cc2ccccc2)C(=O)N2CCOCC2)S(=O)(=O)c2ccccc21	0.89	inactive		
CC1CC(NC(=O)/C(C#N)=C/c2ccc[nH]2)CC(C)(C)C1 (stereo not drawn)	0.99	inactive		
Cc1nn2c(NCCN(C)C)c3c(nc2c1-c1ccccc1)CCC3	0.77	inactive		
COc1ccccc1C1=CC(=O)CCC1	0.81	inactive		
COCCCn1c(-c2cccs2)nc2nc3ccccc3nc21	0.9	inactive		
O=C(CCNc1n[nH]c(=O)[nH]c1=O)N/N=C\c1ccc(Br)cc1	1	inactive		
CC1(C)CC(CNCCC(c2ccc(F)cc2)c2ccco2)CCO1 (stereo not drawn)	0.96	inactive		
COc1ccc(CCn2c(NN=C3CCCC3)nc3c2c(=O)[nH]c(=O)n3C)cc1	0.93	inactive		
CSC1=NC2(C)CCCCC2C12C=CC(=O)C=C2 (stereo not drawn)	0.88	inactive		
CCOC(=O)c1ccccc1NC(=O)c1c(N)n(C)c(=O)[nH]c1=O	0.6	inactive		
